Rows were chosen to be rich in hits. Some 17% of all compounds tested hit in one or more screens of this group.
TDP1 cell CPT = growth inhibition of DT40 Tdp1-/-;hTDP1 cells with camptothecin (screen for TDP1 inhibitors); chicken DT40 Tdp1-/-;hTDP1 cells + 20 nM CPT, ATP luminescence, 48 h; Potency, µM (top dose mostly 46.2 µM), inactives show top-dose activity change, negative = growth inhibition, actives largely listed as inhibitors; 420,000 tested, 12% active; AID 686979; also: % is scaled to controls: 0 for no effect and ±100 for the full control effect; nearly all actives have a fitted effect of over 55% in size
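Chicken DT40 Tdp1-/- cells complemented with human TDP1, 400 cells/well, exposed to compounds plus 20 nM camptothecin for at least 48 h at 37 C; viability read as ATP content by CellTiter-Glo luminescence.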
HT1080-NT tox = kills 2HG-producing HT-1080-NT fibrosarcoma cells. HT-1080-NT fibrosarcoma viability, CellTiter-Glo ATP luminescence, 48 h. Potency, µM (top dose mostly 46.1 µM), inactives show top-dose activity, negative = less viability, most hits filed as cytotoxic. 360,000 tested, 1.6% active;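 also: NT is the 2HG producing partner of a matched IDH1 knockdown line; 0% = DMSO-treated cells and -100% = media-only wells without cells; nearly all actives have a fitted effect of over 55% in size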
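Read-out is CellTiter-Glo luminescence after 10 minutes at room temperature, following 48 hours' compound treatment of HT-1080-NT cells (750 cells/well, RPMI, 5% FBS, 37 degrees C).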
HepG2 viability = HepG2 cytotoxicity, counter-screen for TGF-b inhibitors; Potency, µM (doses to about 46.1 µM), without a hit: top-dose activity change, negative = cytotoxicity, most hits filed as cytotoxic; AID 588856; 410,000 tested, 0.76% active; HepG2 CAGA-GFP viability, ATP luminescence, 18 h
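CellTiter-Glo luminescence gave cytotoxicity after 18 hours at 37 degrees C. The cells were HepG2 CAGA-GFP in 1% FBS DMEM, stimulated with 500 pg/mL TGF-beta after compound addition. %Activity was normalised to no-cell wells (complete cell-killing) and DMSO (no toxicity), and curves were fitted and classified.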
TDP1 cell noCPT = qHTS for Inhibitors of human tyrosyl-DNA phosphodiesterase 1 (TDP1): qHTS in cells in absence of CPT | DT40 Tdp1-/- hTDP1 cells, no CPT, ATP luminescence, 48 h | Potency, µM (series often up to 46.2 µM), inactives show at the top dose activity change, negative = growth inhibition, usual class: inhibitors | 420,000 tested, 15% active; also: % is scaled to controls: 0 for no effect and ±100 for the full control effect; nearly all actives have a fitted effect of over 55% in size
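Cells were dispensed at 400 per well, compounds added by pin tool, plates incubated ≥48 hr at 37 °C, then CellTiter-Glo added for 30 min at room temperature before luminescence reading. Line: DT40 Tdp1-/- complemented with hTDP1; camptothecin omitted.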
TGFb inhibitor = inhibitors of TGF-b signaling. HepG2 CAGA-GFP TGF-b/SMAD3 reporter, GFP fluorescence, 18 h; TGF-beta stimulated, 500 pg/mL final. Potency, µM (titrated, usually from 46.1 µM), for inactives: at the top dose activity, negative = inhibition, hits mostly inhibitors. 410,000 tested, 1.2% active; also: % is scaled to controls: 0 for no effect and ±100 for the full control effect; nearly all actives have a fitted effect of over 65% in size
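GFP signal (ex488/em500-530) from TGF-beta-stimulated HEPG2 CAGA-GFP cells, 500 pg/mL final, 18 h at 37 degrees C in DMEM plus 1% FBS, normalized to unstimulated and DMSO-stimulated controls.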
HT1080 IDH1KD tx = HT-1080 IDH1 knockdown cell toxicity (counter line). HT-1080 IDH1 knockdown viability, ATP luminescence, 48 h. Potency, µM (series often up to 46.1 µM), inactives show at the top dose activity, negative = toxicity, usual class: cytotoxic. 360,000 tested, 2% active;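 also: 0% = DMSO wells and -100% = cell-free medium wells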
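Knockdown cells (IDH1KD HT-1080) received compounds 2 h after plating at 750 cells/well and were kept 48 h at 37 °C in 5% FBS RPMI. A CellTiter-Glo luminescence read gave % activity for curve fitting.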
An asterisk follows results filed as active; ? = inconclusive; . = no result shown; ! = not confirmed by another sample; [ ] = dose if it differs, or a comment. Calls follow the shape of the dose curve; as a rule, active = well fitted curve in the direction sought with a large enough effect; inconclusive = small, poorly fitted or top-dose-only effect, or another doubt; inactive = no such curve, though single readings can be large; an effect the other way counts as inactive or inconclusive. Potency is read from the fitted curve at half-maximal effect.

SMILES	TDP1 cell CPT	HT1080-NT tox	HepG2 viability	TDP1 cell noCPT	TGFb inhibitor	HT1080 IDH1KD tx
CC1CCCCN1c1nnc(NC(=O)Cn2c(=O)oc3ccccc32)s1 (stereo unspecified)	-3.2%	-2.7%	-6.3%	-27.1%	5.0%	-1.1%
CC(=O)NC(Cc1ccc(C)cc1)C(=O)NC1CCN(c2ncccc2[N+](=O)[O-])CC1 (stereo unspecified)	1.8%	8.7%	-5.6%	3.4%	-20.3%	3.8%
c1ccc(CN2CCN(c3ncccn3)CC2)cc1	5.8%	16.2%	3.8%	2.6%	-0.4%	13.3%
CCN(CC)C(=O)c1sc(NC(=O)c2ccc(C)c([N+](=O)[O-])c2)c(C#N)c1C	?	-14.4%	-9.1%	20.6µM*	-3.8%	-13.4%
O=c1cc(-c2ccccc2)oc2cc(O)c(O)c(O)c12	16.8µM*!	-14.3%	-3.2%	29.9µM*	2.7%	-9.3%
CC(C)CC(=O)/C(=C\c1ccc(Cl)cc1Cl)n1cncn1	2.91µM*	5.8µM*	7.94µM*	1.84µM*	7.08µM*	2.91µM*
COc1ccc(CN2COc3ccc4c(oc(=O)c5ccccc54)c3C2)cc1OC	-14.8%	.	-5.2%	-7.9%	7.0%	.
O=c1cc(-c2ccc(O)cc2)oc2ccc3ccccc3c12	?	?	-58.9%	16.4µM*	?	?
O=C(NCc1ccc(Cl)cc1)c1ccc(CSCc2cccc(Cl)c2)o1	-26.0%	.	-28.8%	?	?	.
O=[N+]([O-])c1ccccc1S(=O)(=O)NCc1ccccn1	-11.9%	.	-14.1%	12.3%	-1.4%	.
O=C1CCC(OCc2ccccc2)CCN1[C@H](CSc1ccccc1)Cc1ccccc1 (stereo partly specified)	?	?	.	16.4µM*	.	?
Cc1cc(C(=O)COC(=O)c2ccc(O)cc2O)c(C)n1-c1ccccc1	20.6µM*	-10.7%	-56.1%	20.6µM*	?	-5.7%
O=C(CSc1ccsc1[N+](=O)[O-])Nc1cc(F)ccc1F	-3.6%	2.4%	-8.0%	?	-15.9%	-1.2%
O=C(c1ccc(S(=O)(=O)c2cccc(Cl)c2)c([N+](=O)[O-])c1)N1CCN(Cc2ccccc2)CC1	3.66µM*	8.2µM*	2.9%	5.8µM*	?	?
CCOC(=O)C1=NNC(C(=O)c2ccc(Cl)cc2)C1c1ccccc1 (stereo unspecified)	-7.1%	5.1%	-35.7%	-10.4%	-18.4%	7.1%
O=C(Nc1ccccn1)c1ccc(Cl)c(S(=O)(=O)N2CCc3ccccc32)c1	16.4µM*	-2.2%	-7.8%	?	?	-10.1%
Cc1ccc(S(=O)(=O)N2CCCC2C(=O)NCCc2ccccc2)cc1 (stereo unspecified)	-14.1%	-1.0%	-1.5%	14.6µM*	12.3%	-3.0%
COc1ccc(C2/C=C\CC(OCc3ccccc3)CC(=O)N2Cc2cccc(F)c2)cc1 (stereo unspecified)	18.4µM*	-29.2%	-25.6%	20.6µM*	?	?
CC(=O)c1cccc(CN2CCC(C(=O)Nc3ccc(Oc4cccnc4)cc3)CC2)c1	?	-9.7%	3.1%	23.1µM*	-5.4%	?
CC1CCc2c(C(=O)Nc3ccc(OC(F)(F)F)cc3)csc2C1 (stereo unspecified)	?	-0.9%	-41.2%	?	?	-2.6%
O=C(NCc1ccc(F)cc1)c1ccc(CSCc2cccc(Cl)c2)o1	?	.	-33.8%	20.6µM*	?	.
O=C(CSc1nnnn1-c1ccccc1)Nc1ccccc1	-1.2%	9.8%	-8.8%	1.5%	-0.5%	5.4%
Cc1ccccc1CNC(=O)C(=O)NCC(c1cccs1)S(=O)(=O)c1ccc(Cl)cc1 (stereo unspecified)	?	.	-33.6%	23.1µM*	?	.
CCCN1CCN(c2ncc3c(n2)CCN(Cc2ccc(OC)c(OC)c2OC)C3)CC1	?	.	-2.4%	18.4µM*	-13.1%	.
Cc1ccc(C(O)c2ccncc2)cc1 (stereo unspecified)	?	3.3%	-13.6%	?	11.7%	-9.0%
SMILES	TDP1 cell CPT	HT1080-NT tox	HepG2 viability	TDP1 cell noCPT	TGFb inhibitor	HT1080 IDH1KD tx
CCNC(=S)NNc1nncc2ccccc12	?	11.3%	-36.6%	?	0.0%	-4.0%
C[C@@H]1CN([C@H](C)CO)C(=O)c2cc(NS(=O)(=O)c3ccc(F)cc3)ccc2O[C@@H]1CN(C)Cc1ccc(Cl)c(Cl)c1	?	23.1µM*	-100.1%	?	11.2µM*	?
CCn1cc(/C=C(\NC(=O)c2ccccc2)C(=O)NCCN2CCOCC2)c2ccccc21	?	7.8%	-35.2%	?	1.4%	-0.7%
COc1cc2c(cc1OC)CN(C(=O)/C=C/c1cccs1)CC2	1.46µM*	7.31µM*	-50.3%	1.03µM*	-10.7%	4.11µM*
CC(C)[C@@H]1CC[C@@H](C)C[C@H]1O	-2.4%	.	.	-17.7%	.	.
O=C(NCc1ccccc1)C(c1ccccc1)N(Cc1ccc2c(c1)OCO2)C(=O)Cc1cccs1 (stereo unspecified)	?	-18.1%	-6.8%	23.1µM*	-12.5%	-27.6%
Cc1cccc(-c2nnn3c2nc(NCc2ccccc2)c2ccccc23)c1	?	.	-2.2%	20.6µM*	0.1%	.
COc1cccc(CC(=O)OC(C)C(=O)Nc2ccc(N3CCOCC3)cc2)c1 (stereo unspecified)	-0.2%	-1.5%	-0.1%	?	-8.4%	2.2%
O=C(CS(=O)(=O)c1ccccc1)Nc1ccccc1Br	?	19.9%	-1.8%	-6.8%	?	10.0%
C/C(=N\NC(=O)c1ccccc1-n1cccc1)C1CC1	-2.1%	-3.3%	-17.4%	-2.3%	-7.6%	-10.0%
